In publication PMC5540273 (PLoS ONE, 2017):

Test system: MAPKAPK5
Conditions: concentration: 1 μM,replicates: in singlicate; n = 1
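Further: KINOMEscan kinase panel screen.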

SMILES	%Inh
CCN(CC)CCOc1ccc(Nc2ncc3cc(-c4c(Cl)cccc4Cl)c(=O)n(C)c3n2)cc1 [SB-601273]	0%
CNC(=O)c1ccccc1Sc1ccc2c(/C=C/c3ccccn3)n[nH]c2c1	0%
C[C@@H](Oc1cc(-c2cnn(C3CCNCC3)c2)cnc1N)c1c(Cl)ccc(F)c1Cl	8%
C[C@@H]1CCN(C(=O)CC#N)C[C@@H]1N(C)c1ncnc2[nH]ccc12	0%
Cl.Cl.NC[C@H](CC1CCCCC1)NC(=O)c1cc(Br)c(-c2ccnc3[nH]ccc23)s1 [GSK1581427]	0%
C=CC(=O)Nc1cc2c(Nc3ccc(F)c(Cl)c3)ncnc2cc1OCCCN1CCOCC1 [GW781483]	14%
COc1ccc(C[C@@H](CN)NC(=O)c2cc(Br)c(-c3ccnc4[nH]ccc34)s2)cc1.Cl.Cl [GSK1389063]	0%
Cc1cc(C(=O)Nc2ccc(Oc3ccc4nc(NC(=O)C5CC5)cn4n3)cc2)nn1-c1ccccc1	0%
CCN(CC)CCCCNc1ncc2cc(-c3c(Cl)cccc3Cl)c(NC(=O)NC(C)(C)C)nc2n1	8%
CN(C)CC(O)COc1ccc(Nc2nccc(-c3cnn4nc(N5CCOCC5)ccc34)n2)cc1 (stereo not drawn) [GW767488]	23%
Cc1ccc(-n2nc(C(C)(C)C)cc2NC(=O)Nc2ccc(OCCN3CCOCC3)c3ccccc23)cc1 [GW839464]	0%
CC(C)N1C(=O)Cc2cc(Nc3ncc(C(F)(F)F)c(NCc4cccc(S(C)(=O)=O)c4)n3)ccc21	25%
C[C@H]1Oc2cc(cnc2N)-c2c(nn(C)c2C#N)CN(C)C(=O)c2ccc(F)cc21	0%
CN(C)CCOc1ccc(-c2cc(-c3c[nH]nc3-c3ccccn3)ccn2)cc1 [GW835314]	0%
Cl.Cl.NC[C@H](Cc1ccc(C(F)(F)F)cc1)NC(=O)c1cc(Br)c(-c2ccnc3[nH]ccc23)s1 [GSK1487252]	0%
CCn1c(-c2nonc2N)nc2c(C#CC(C)(C)O)nc(OCCN)cc21.Cl.Cl [GSK902056]	0%
Cl.Cl.Nc1nc(-c2ccc3c(N)n[nH]c3c2)cc(N2CCCC(NC(=O)c3ccccc3)C2)n1 (stereo not drawn) [GSK2286775]	0%
Nc1nc(Nc2ccccc2)cc(-c2ccc3c(N)n[nH]c3c2)n1 [GSK2225749]	0%
O=C(NCCNc1ccnc(NCc2ccc(F)cc2)n1)c1cc2ccccc2s1 [GSK1379944]	0%
CC(C)Nc1cc(-c2ccc3c(N)n[nH]c3c2)nc(N)n1 [GSK2221681]	0%
Cl.Oc1cc(-c2nc(-c3ccccc3)[nH]c2-c2ccncc2)ccc1Cl [SB-386023]	0%
Cc1n[nH]c2ccc(-c3cc(OC[C@@H](N)Cc4ccccc4)cnc3-c3ccoc3)cc12.O=C(O)C(F)(F)F.O=C(O)C(F)(F)F [GSK507358]	0%
Cc1ccc2c(-c3ccncc3)c(-c3ccc(F)cc3)nn2c1.Cl [GW461484]	0%
Cc1occc1-c1nc(N)c(OC[C@@H](N)Cc2c[nH]c3ccccc23)cc1-c1cc2c(C)n[nH]c2cn1 [GSK1660450]	0%
NC(=O)c1cc(-c2ccccc2)cc2c(C3CCNCC3)c[nH]c12 [GSK301362]	0%
Cc1cc2cn[nH]c2cc1-c1cccc2c(N)c(C(N)=O)nnc12	16%
O=C(NCCCN1CCOC1=O)c1cnc(NCc2cc(Cl)ccc2Cl)nc1NC1CCCC1	0%

Test system: MARK1
Conditions: concentration: 1 μM,replicates: in singlicate; n = 1

SMILES	%Inh
CCN(CC)CCOc1ccc(Nc2ncc3cc(-c4c(Cl)cccc4Cl)c(=O)n(C)c3n2)cc1 [SB-601273]	20%
CNC(=O)c1ccccc1Sc1ccc2c(/C=C/c3ccccn3)n[nH]c2c1	0%
C[C@@H](Oc1cc(-c2cnn(C3CCNCC3)c2)cnc1N)c1c(Cl)ccc(F)c1Cl	25%
C[C@@H]1CCN(C(=O)CC#N)C[C@@H]1N(C)c1ncnc2[nH]ccc12	0%
Cl.Cl.NC[C@H](CC1CCCCC1)NC(=O)c1cc(Br)c(-c2ccnc3[nH]ccc23)s1 [GSK1581427]	0%
C=CC(=O)Nc1cc2c(Nc3ccc(F)c(Cl)c3)ncnc2cc1OCCCN1CCOCC1 [GW781483]	0%
COc1ccc(C[C@@H](CN)NC(=O)c2cc(Br)c(-c3ccnc4[nH]ccc34)s2)cc1.Cl.Cl [GSK1389063]	0%
Cc1cc(C(=O)Nc2ccc(Oc3ccc4nc(NC(=O)C5CC5)cn4n3)cc2)nn1-c1ccccc1	9%
CCN(CC)CCCCNc1ncc2cc(-c3c(Cl)cccc3Cl)c(NC(=O)NC(C)(C)C)nc2n1	0%
CN(C)CC(O)COc1ccc(Nc2nccc(-c3cnn4nc(N5CCOCC5)ccc34)n2)cc1 (stereo not drawn) [GW767488]	24%
Cc1ccc(-n2nc(C(C)(C)C)cc2NC(=O)Nc2ccc(OCCN3CCOCC3)c3ccccc23)cc1 [GW839464]	18%
CC(C)N1C(=O)Cc2cc(Nc3ncc(C(F)(F)F)c(NCc4cccc(S(C)(=O)=O)c4)n3)ccc21	27%
C[C@H]1Oc2cc(cnc2N)-c2c(nn(C)c2C#N)CN(C)C(=O)c2ccc(F)cc21	15%
CN(C)CCOc1ccc(-c2cc(-c3c[nH]nc3-c3ccccn3)ccn2)cc1 [GW835314]	13%
Cl.Cl.NC[C@H](Cc1ccc(C(F)(F)F)cc1)NC(=O)c1cc(Br)c(-c2ccnc3[nH]ccc23)s1 [GSK1487252]	0%
CCn1c(-c2nonc2N)nc2c(C#CC(C)(C)O)nc(OCCN)cc21.Cl.Cl [GSK902056]	0%
Cl.Cl.Nc1nc(-c2ccc3c(N)n[nH]c3c2)cc(N2CCCC(NC(=O)c3ccccc3)C2)n1 (stereo not drawn) [GSK2286775]	5%
Nc1nc(Nc2ccccc2)cc(-c2ccc3c(N)n[nH]c3c2)n1 [GSK2225749]	8%
O=C(NCCNc1ccnc(NCc2ccc(F)cc2)n1)c1cc2ccccc2s1 [GSK1379944]	0%
CC(C)Nc1cc(-c2ccc3c(N)n[nH]c3c2)nc(N)n1 [GSK2221681]	0%
Cl.Oc1cc(-c2nc(-c3ccccc3)[nH]c2-c2ccncc2)ccc1Cl [SB-386023]	0%
Cc1n[nH]c2ccc(-c3cc(OC[C@@H](N)Cc4ccccc4)cnc3-c3ccoc3)cc12.O=C(O)C(F)(F)F.O=C(O)C(F)(F)F [GSK507358]	0%
Cc1ccc2c(-c3ccncc3)c(-c3ccc(F)cc3)nn2c1.Cl [GW461484]	0%
Cc1occc1-c1nc(N)c(OC[C@@H](N)Cc2c[nH]c3ccccc23)cc1-c1cc2c(C)n[nH]c2cn1 [GSK1660450]	70%
NC(=O)c1cc(-c2ccccc2)cc2c(C3CCNCC3)c[nH]c12 [GSK301362]	0%
Cc1cc2cn[nH]c2cc1-c1cccc2c(N)c(C(N)=O)nnc12	0%
O=C(NCCCN1CCOC1=O)c1cnc(NCc2cc(Cl)ccc2Cl)nc1NC1CCCC1	13%
